This test has as its target Scavenger receptor class B member 1 (Mus musculus) (UniProt Q61009). The test can be described thus: inhibitors of SR-BI mediated HDL lipid uptake, dose response, ldlA[mSR-BI] cells, fluorescence, cherry pick (AID 493194).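 Also: CHO cells lacking LDL receptor and overexpressing mouse SR-BI; cellular uptake of fluorescently labeled HDL measured as cell fluorescence.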 To be noted: CHO ldlA[mSR-BI] DiI-HDL uptake fluorescence, 3 h; series mostly up to 35 µM.

The results in this text go back to PubChem BioAssay AID493194 (Broad Institute, 2011).

Potency and affinity values are given separately. Results filed as inconclusive are left out. Where a call stands in place of a potency, no number is given. The source made the active and inactive calls.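 The calls were made as follows: active = a valid curve of falling signal whose half-effect concentration is at most ten times the top tested dose; inconclusive = flat curve at 30 to 70% inhibition, or poor fit; inactive = signal rise, flat within 30%, or potency beyond limit.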

Chain of Scavenger receptor class B member 1 (Mus musculus) (Q61009 whole entry, looked up): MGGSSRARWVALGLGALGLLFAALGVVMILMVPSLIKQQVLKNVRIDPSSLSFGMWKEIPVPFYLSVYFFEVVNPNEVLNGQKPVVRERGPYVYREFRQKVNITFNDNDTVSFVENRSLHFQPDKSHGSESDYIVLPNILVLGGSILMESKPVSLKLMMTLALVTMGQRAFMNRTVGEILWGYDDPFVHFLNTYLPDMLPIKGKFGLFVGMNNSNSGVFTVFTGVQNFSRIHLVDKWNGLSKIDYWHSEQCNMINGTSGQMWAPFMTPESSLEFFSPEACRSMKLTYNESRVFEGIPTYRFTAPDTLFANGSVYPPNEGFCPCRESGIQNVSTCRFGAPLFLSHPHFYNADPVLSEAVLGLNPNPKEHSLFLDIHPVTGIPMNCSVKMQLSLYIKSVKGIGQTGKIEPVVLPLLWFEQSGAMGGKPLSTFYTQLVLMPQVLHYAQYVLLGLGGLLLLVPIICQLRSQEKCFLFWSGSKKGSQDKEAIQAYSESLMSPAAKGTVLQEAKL

As to `COc1ccc(NC(=O)C2C3CCC(O3)C2C(=O)O)c(OC)c1` (configuration not stated), the compound was called inactive.
The same measure for `CC(C)(C)c1ccc(S(=O)(=O)N2CC3CC(C2)c2cccc(=O)n2C3)cc1` (configuration not stated): “inactive”.
`CCCCCCn1c(=O)c(C(=O)Nc2cnccn2)c(O)c2ccccc21`: the compound was classed as inactive.
For `O=S1(=O)N(CCN2CC=C(c3c[nH]c4cc(F)ccc34)CC2)c2cccc3c2N1CCC3`, the compound was called inactive.
In the case of `CNC1(c2ccc(F)cc2)CCCCC1`, the compound was called inactive.
Consider `O=c1cccc2n1CC1CC2CN(S(=O)(=O)c2cc(Cl)ccc2Cl)C1` (configuration not stated), for which the outcome was inactive.
The same measure for `O=C(Nc1ccccc1F)OC1CN2CCC1CC2` (configuration not stated): “inactive”.
